Consider 16 compounds from ChEMBL document CHEMBL3433997, “St. Jude Leishmania screening dataset” (2016).

The target of the test is Solute carrier family 2, facilitated glucose transporter member 1 (Homo sapiens) (UniProt P11166). The experiment in a line: ST_JUDE_LEISH: Cytotoxicity at 2uM final concentration against transgenic Leishmania Mexicana promastigotes LmGLUT1 that are glucose transport deficient and complemented with the human glucose transporter GLUT1. Activity is measured by DNA content using SYBR green in vitro. In kind it is functional.
Sequence of Solute carrier family 2, facilitated glucose transporter member 1 (Homo sapiens) (P11166 whole entry): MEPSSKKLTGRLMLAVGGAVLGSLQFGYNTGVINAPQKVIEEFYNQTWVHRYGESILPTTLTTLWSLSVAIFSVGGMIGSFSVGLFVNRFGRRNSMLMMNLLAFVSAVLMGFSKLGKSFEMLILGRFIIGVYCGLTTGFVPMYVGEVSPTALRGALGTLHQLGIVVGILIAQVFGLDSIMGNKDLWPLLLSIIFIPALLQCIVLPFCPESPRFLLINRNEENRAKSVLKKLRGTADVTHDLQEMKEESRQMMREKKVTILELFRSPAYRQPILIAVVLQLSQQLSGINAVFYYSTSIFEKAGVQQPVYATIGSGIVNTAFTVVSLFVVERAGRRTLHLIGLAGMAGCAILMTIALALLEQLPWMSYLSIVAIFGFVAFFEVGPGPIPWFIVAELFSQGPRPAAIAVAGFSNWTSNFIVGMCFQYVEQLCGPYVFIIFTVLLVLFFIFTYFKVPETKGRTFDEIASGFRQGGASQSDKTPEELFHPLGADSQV
Turning to `O=C1C(c2ccccc2)=C(Nc2ccc([N+](=O)[O-])cc2)c2ccccc21`, the inhibition worked out at 6.69%. With `Cc1ccc(NC(=O)NC2CCN(c3ccnc4cc(Cl)ccc34)C2)cc1` (stereo unspecified) the figure was 0.94%; with `Cn1nccc1C(=O)NCCNCc1ccc(-c2cccc(-c3nc4cc(C(F)(F)F)ccc4[nH]3)c2)cc1`, 0.63%; with `CCC(C)Oc1ccc2nc(N)nc(N)c2c1Cl` (stereo unspecified), 41.2%. Next, `CCOc1ccc2c(=NN=Cc3ccc(F)cc3)cc(C)[nH]c2c1`: 4.44%; `Nc1ncnc2occ(-c3ccc(NC(=O)Nc4cc(C(F)(F)F)ccc4F)cc3)c12`: 0.61%; `CCCCNC(=O)C1CCCN(C(=O)c2ccc(O)c(-c3ccc(Cl)c(Cl)c3)c2)C1` (stereo unspecified): 1.28%. `N#Cc1cccc(COC(=O)C2=C(COc3ccccc3Cl)NC(=O)NC2c2c[nH]c3cnccc23)c1` (stereo unspecified): the inhibition came out at 9.04%. `CCOc1ccc2nc3cc([N+](=O)[O-])ccc3c(N)c2c1` gave an inhibition of 6.85%. Next, `CCc1cc2c(cc1OCCN(C)C)N(C(=O)Nc1ccc(-c3ccncc3)c(Cl)c1)CC2`: 6.82%; `Cc1cc(N2CCC(NS(=O)(=O)c3ccc(F)cc3)CC2)nc(Nc2cccc(C#N)c2)n1`: 39.9%; `Cc1cccc2nc(-c3ccc(-c4cccc(NC(=O)NCc5ccccc5)c4)cc3)[nH]c12`: 0.35%. With `CS(=O)(=O)c1ccc2[nH]c(-c3cc(-c4ccc(OCCN5CCOCC5)cc4)cnc3N)nc2c1` the figure was 6.63%; with `Cc1cc(NC2CCN(Cc3ccccc3)CC2)nc(NCCCCc2ccccc2)n1`, 23.4%.

`CCCC1N=C(N)N=C(N)N1c1cccc([N+](=O)[O-])c1` (stereo unspecified) gave an inhibition of 1.33%. Next, `Fc1ccc(C=NN=c2cc[nH]c3ccc(C(F)(F)F)cc23)cc1`: 6.39%.

The inhibition is the change of the read-out against control, counted positive when it falls. A higher inhibition goes with strong suppression.
